Source: the supplement of paper PMC13380429

The compounds below were run on Vero E6 infected with SARS-CoV-2 (assay: morphology score (similarity to uninfected cells); higher = more like uninfected cells). Conditions: 24 h.

| Compound | morphology score |
| --- | --- |
| O=C1NC(=O)c2cc(Nc3ccccc3)c(Nc3ccccc3)cc21 (10 µM) | 0.39 |
| N[C@@H](Cc1cc(-c2ccc(Cl)cc2Cl)cc(CP(=O)(O)O)c1O)C(=O)O (10 µM) | -0.167 |
| CCOC(=O)c1c(C)n(C)c2ccc(O)cc12 [mecarbinate] (10 µM) | 0.132 |
| O=C(OCCN1CCOCC1)c1cccnc1Nc1cccc(C(F)(F)F)c1 [morniflumate] (10 µM) | 0.0767 |
| C=C[C@H]1CN2CC[C@H]1C[C@@H]2[C@@H](O)c1ccnc2ccc(OC)cc12 [quinidine] (10 µM) | 0.155 |
| COCCOc1ccc(N2CCN(CCn3ncc4c3nc(N)n3nc(-c5ccco5)nc43)CC2)cc1 [preladenant] (10 µM) | 0.0084 |
| CCCCCCNC(=O)n1cc(F)c(=O)[nH]c1=O [Carmofur] (0.833333 µM) | 0.222 |
| COC(=O)[C@@H](N)CCCNC(=N)N[N+](=O)[O-] (10 µM) | 0.125 |
| COc1ccc(CCNCC(O)COc2cccc(C)c2)cc1OC (centres undefined) [bevantolol] (10 µM) | -0.027 |
| CCN(CC)Cc1ccc(C(=O)N(CCc2ccccc2OC)[C@@H]2CCNC2)cc1 (10 µM) | 0.0144 |
| CC1Oc2cc(cnc2N)-c2c(nn(C)c2C#N)CN(C)C(=O)c2ccc(F)cc21 (centres undefined) (0.833333 µM) | 0.32 |
| CNC(=O)c1cccc(-c2ccc3c(N4CCOC[C@@H]4C)nc(N4CCOC[C@@H]4C)nc3n2)c1 (10 µM) | -0.219 |
| C[C@H](NC(=O)c1sccc1OCc1ccc(Cl)cc1)c1ccccc1 (10 µM) | 0.0842 |
| COc1cccc(C(=O)CCN[C@@H](C)[C@H](O)c2ccccc2)c1 [oxyfedrine] (10 µM) | 0.217 |
